Measurements from article PMC7862700, “An all-to-all approach to the identification of sequence-specific readers for epigenetic DNA modifications on cytosine”.

What was measured:
Assay in all cases: DAPPL (digital affinity profiling via proximity ligation, sequencing); 10 mM Tris-HCl pH 7.5, 50 mM NaCl, 1 mM DTT, 4% glycerol, room temperature, 30 min; GST-TFs on glutathione beads, 16-mer random dsDNA library, 0.1% formaldehyde crosslink after washing; high values mean tight binding
FLI1 = target: T1, FLI1 (Homo sapiens, UniProt Q01543 1-452); conditions: protein: recombinant; tags: N-terminal GST; dsDNA, one strand shown
T1 sequence: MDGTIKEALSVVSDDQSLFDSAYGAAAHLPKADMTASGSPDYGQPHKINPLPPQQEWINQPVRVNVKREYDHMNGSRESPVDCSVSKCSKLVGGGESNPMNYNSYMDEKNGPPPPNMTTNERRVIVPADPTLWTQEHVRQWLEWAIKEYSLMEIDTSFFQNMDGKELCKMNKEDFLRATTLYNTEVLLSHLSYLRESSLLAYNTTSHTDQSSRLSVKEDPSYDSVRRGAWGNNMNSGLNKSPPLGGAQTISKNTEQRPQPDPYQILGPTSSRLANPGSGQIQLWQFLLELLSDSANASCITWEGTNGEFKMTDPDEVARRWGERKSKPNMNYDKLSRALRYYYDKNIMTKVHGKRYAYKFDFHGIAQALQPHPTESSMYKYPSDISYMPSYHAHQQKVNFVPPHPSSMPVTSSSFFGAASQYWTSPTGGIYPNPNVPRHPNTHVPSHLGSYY
Summary of the method: (§1)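 A tag-only sample was pooled with DNA-barcoded human transcription factors that had been expressed in yeast as GST fusions and captured on glutathione beads. The pools were incubated for 30 min at room temperature with 200 nmole of a random double-stranded 16-mer DNA library in Tris/NaCl/DTT/glycerol buffer, then washed, crosslinked with 0.1% formaldehyde, proximity-ligated (BsaI/T4 ligase, 1 h, 37 °C), PCR-amplified and sequenced on an Illumina NextSeq500. Binding signal is each hexamer's read frequency for a factor divided by its frequency for the tag-only sample.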

ELK1 = target: T2, ELK1 (Homo sapiens, UniProt P19419 1-428); conditions: protein: recombinant; tags: N-terminal GST; dsDNA, one strand shown
T2 sequence: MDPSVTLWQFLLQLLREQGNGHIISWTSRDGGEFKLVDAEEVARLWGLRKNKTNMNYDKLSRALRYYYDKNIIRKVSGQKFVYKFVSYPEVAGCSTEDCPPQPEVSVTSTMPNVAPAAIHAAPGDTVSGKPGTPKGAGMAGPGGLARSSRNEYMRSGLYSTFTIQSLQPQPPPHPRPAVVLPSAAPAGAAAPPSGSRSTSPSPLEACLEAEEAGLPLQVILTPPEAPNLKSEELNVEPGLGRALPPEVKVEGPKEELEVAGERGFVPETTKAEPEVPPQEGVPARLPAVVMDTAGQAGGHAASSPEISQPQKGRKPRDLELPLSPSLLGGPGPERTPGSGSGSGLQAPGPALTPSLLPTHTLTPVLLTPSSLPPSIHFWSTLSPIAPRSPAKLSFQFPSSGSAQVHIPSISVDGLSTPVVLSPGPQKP
Summary of the method: as §1

GABPA = target: T3, GABPA (Homo sapiens, UniProt Q06546 1-454); conditions: protein: recombinant; tags: N-terminal GST; dsDNA, one strand shown
T3 sequence: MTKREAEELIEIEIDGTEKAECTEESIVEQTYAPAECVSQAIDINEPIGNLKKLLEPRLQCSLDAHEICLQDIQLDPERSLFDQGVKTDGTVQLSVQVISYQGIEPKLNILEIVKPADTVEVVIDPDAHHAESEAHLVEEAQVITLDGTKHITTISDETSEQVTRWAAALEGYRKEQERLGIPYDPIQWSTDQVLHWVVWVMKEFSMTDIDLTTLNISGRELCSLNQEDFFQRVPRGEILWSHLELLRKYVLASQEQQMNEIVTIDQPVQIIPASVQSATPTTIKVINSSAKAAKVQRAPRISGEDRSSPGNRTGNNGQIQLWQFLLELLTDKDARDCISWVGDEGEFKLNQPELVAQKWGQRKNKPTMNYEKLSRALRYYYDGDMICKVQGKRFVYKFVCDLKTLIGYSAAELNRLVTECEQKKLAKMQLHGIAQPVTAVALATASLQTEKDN
Summary of the method: as §1

ERG = target: T4, ERG (Homo sapiens, UniProt P11308 1-479); conditions: protein: recombinant; tags: N-terminal GST; dsDNA, one strand shown
T4 sequence: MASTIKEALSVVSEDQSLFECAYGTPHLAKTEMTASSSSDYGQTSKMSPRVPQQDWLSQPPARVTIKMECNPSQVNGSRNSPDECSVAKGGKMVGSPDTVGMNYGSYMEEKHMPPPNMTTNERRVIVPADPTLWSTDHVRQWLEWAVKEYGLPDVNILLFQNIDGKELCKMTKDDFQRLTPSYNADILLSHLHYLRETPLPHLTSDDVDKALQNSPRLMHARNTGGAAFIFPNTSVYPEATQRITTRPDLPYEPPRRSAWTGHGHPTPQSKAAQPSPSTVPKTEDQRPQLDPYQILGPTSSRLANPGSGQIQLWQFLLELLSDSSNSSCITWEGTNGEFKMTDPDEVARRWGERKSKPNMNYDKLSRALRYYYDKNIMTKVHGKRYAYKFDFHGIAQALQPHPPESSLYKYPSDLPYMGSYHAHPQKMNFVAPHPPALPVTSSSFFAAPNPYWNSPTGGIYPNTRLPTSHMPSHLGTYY
Summary of the method: as §1

ELF1 = ELF1 (Homo sapiens, UniProt P32519 1-619); conditions: protein: recombinant; tags: N-terminal GST; dsDNA, one strand shown
Summary of the method: as §1

EHF = target: T5, EHF (Homo sapiens, UniProt Q9NZC4 1-300); conditions: protein: recombinant; tags: N-terminal GST; dsDNA, one strand shown
T5 sequence: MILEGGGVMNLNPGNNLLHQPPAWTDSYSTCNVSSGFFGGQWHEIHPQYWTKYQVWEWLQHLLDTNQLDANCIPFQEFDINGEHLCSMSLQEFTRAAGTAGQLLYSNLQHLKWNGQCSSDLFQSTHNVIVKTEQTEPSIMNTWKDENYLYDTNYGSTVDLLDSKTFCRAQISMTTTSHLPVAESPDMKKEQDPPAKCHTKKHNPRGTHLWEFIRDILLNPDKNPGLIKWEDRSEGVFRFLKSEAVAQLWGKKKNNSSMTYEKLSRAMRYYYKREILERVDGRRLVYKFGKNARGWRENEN
Summary of the method: as §1

SPI1 = SPI1 (Homo sapiens, UniProt P17947 1-270); conditions: protein: recombinant; tags: N-terminal GST; dsDNA, one strand shown
Summary of the method: as §1

SPIB = SPIB (Homo sapiens, UniProt Q01892 1-262); conditions: protein: recombinant; tags: N-terminal GST; dsDNA, one strand shown
Summary of the method: as §1

ELK3 = target: T6, ELK3 (Homo sapiens, UniProt P41970 1-407); conditions: protein: recombinant; tags: N-terminal GST; dsDNA, one strand shown
T6 sequence: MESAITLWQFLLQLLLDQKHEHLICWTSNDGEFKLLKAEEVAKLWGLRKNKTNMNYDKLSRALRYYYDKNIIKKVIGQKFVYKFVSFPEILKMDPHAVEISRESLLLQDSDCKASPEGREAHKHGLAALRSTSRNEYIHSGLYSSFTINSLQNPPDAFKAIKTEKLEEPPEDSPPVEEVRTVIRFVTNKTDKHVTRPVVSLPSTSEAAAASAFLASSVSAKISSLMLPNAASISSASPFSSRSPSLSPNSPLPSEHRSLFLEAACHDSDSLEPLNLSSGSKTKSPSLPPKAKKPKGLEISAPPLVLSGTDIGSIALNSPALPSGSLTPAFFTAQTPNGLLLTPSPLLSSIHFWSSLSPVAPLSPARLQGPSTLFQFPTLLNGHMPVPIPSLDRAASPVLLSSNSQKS
Summary of the method: as §1

FEV = target: T7, FEV (Homo sapiens, UniProt Q99581 1-238); conditions: protein: recombinant; tags: N-terminal GST; dsDNA, one strand shown
T7 sequence: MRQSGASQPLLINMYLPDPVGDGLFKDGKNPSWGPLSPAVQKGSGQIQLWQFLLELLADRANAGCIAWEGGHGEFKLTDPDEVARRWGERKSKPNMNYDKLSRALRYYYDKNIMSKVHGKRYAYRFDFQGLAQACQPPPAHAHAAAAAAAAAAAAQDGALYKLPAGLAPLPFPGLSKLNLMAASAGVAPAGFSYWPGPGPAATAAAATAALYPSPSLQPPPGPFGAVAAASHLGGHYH
Summary of the method: as §1

ETV5 = ETV5 (Homo sapiens, UniProt P41161 1-510); conditions: protein: recombinant; tags: N-terminal GST; dsDNA, one strand shown
Summary of the method: as §1

HSF1 = HSF1 (Homo sapiens, UniProt Q00613 1-529); conditions: protein: recombinant; tags: N-terminal GST; chain copies: 3; dsDNA, one strand shown
Summary of the method: as §1

SPIC = target: T8, SPIC (Homo sapiens, UniProt Q8N5J4 1-248); conditions: protein: recombinant; tags: N-terminal GST; dsDNA, one strand shown
T8 sequence: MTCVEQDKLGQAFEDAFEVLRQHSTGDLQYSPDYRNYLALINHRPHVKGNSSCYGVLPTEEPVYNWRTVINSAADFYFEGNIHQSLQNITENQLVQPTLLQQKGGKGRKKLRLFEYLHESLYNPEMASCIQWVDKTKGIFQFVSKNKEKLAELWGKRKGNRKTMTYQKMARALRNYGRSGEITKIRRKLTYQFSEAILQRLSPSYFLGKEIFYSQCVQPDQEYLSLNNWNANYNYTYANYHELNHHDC
Summary of the method: as §1

ELF4 = ELF4 (Homo sapiens, UniProt Q99607 1-663); conditions: protein: recombinant; tags: N-terminal GST; dsDNA, one strand shown
Summary of the method: as §1

ELK4 = target: T9, ELK4 (Homo sapiens, UniProt P28324-2 1-405); conditions: protein: recombinant; tags: N-terminal GST; dsDNA, one strand shown
T9 sequence: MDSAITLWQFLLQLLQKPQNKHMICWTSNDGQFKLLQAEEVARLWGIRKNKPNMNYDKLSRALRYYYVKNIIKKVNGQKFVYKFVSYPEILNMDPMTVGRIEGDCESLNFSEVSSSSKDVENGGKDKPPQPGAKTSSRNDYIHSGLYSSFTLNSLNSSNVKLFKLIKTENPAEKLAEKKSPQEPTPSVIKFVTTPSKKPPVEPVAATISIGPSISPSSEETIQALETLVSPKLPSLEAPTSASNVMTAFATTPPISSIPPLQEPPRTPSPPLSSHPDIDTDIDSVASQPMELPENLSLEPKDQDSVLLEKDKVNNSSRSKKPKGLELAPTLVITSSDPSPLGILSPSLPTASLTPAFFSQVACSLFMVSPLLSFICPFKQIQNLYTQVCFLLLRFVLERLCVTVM
Summary of the method: as §1

ETV2 = target: T10, ETV2 (Homo sapiens, UniProt O00321 1-342); conditions: protein: recombinant; tags: N-terminal GST; dsDNA, one strand shown
T10 sequence: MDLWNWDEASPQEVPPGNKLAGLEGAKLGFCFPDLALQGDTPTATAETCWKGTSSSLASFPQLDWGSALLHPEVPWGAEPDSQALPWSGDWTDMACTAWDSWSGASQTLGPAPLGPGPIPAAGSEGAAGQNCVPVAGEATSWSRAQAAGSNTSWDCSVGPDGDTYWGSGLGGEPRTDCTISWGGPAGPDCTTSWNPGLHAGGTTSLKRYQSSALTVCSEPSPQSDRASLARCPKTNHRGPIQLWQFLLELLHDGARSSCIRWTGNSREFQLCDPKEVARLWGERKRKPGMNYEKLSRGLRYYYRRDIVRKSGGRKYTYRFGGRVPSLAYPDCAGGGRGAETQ
Summary of the method: as §1

ELF3 = target: T11, ELF3 (Homo sapiens, UniProt P78545 1-371); conditions: protein: recombinant; tags: N-terminal GST; dsDNA, one strand shown
T11 sequence: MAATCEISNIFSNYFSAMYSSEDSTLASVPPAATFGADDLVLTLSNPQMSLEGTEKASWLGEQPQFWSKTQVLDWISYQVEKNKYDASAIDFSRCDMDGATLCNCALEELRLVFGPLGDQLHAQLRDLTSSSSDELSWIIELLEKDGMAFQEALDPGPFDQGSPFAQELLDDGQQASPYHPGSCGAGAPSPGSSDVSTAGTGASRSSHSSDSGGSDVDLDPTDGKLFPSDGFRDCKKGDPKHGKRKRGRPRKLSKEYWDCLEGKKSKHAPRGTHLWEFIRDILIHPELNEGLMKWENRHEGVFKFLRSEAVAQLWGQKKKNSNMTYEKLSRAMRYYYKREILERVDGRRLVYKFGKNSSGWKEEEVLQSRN
Summary of the method: as §1

CRX = CRX (Homo sapiens, UniProt O43186 1-299); conditions: protein: recombinant; tags: N-terminal GST; dsDNA, one strand shown
Summary of the method: as §1

ETV1 = ETV1 (Homo sapiens, UniProt P50549 1-477); conditions: protein: recombinant; tags: N-terminal GST; dsDNA, one strand shown
Summary of the method: as §1

Sequence of HSF1 (Q00613 whole entry): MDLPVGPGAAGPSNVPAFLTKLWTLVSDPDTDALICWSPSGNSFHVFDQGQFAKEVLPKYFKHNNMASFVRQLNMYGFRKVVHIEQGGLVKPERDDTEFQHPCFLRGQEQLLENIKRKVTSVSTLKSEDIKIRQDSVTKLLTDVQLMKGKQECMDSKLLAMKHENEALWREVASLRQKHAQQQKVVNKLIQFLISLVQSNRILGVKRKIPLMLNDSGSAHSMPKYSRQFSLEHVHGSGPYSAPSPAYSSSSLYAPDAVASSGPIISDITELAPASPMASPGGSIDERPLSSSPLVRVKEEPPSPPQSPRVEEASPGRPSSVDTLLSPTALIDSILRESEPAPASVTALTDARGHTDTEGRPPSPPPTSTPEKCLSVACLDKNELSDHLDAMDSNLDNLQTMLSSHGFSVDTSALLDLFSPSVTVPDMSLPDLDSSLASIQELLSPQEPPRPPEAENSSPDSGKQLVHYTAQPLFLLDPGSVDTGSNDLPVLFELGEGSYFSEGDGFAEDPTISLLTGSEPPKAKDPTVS
Sequence of ELF1 (P32519 whole entry): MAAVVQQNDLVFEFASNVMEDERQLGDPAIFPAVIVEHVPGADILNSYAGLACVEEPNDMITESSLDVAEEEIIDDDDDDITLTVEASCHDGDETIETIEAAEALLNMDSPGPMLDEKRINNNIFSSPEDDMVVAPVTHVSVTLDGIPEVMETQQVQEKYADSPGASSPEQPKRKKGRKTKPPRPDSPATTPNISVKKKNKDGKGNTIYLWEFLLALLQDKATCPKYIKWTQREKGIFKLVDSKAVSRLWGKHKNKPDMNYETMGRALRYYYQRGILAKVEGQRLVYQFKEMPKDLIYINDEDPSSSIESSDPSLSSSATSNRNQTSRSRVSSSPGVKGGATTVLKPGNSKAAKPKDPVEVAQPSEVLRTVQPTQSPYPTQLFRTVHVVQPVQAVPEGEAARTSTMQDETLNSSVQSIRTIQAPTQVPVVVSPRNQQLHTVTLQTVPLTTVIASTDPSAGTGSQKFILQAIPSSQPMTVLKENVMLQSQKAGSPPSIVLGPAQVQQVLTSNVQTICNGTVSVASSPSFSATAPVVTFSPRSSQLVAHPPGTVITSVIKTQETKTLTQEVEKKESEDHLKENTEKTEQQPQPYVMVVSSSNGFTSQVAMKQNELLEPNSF
Sequence of ELF4 (Q99607 whole entry): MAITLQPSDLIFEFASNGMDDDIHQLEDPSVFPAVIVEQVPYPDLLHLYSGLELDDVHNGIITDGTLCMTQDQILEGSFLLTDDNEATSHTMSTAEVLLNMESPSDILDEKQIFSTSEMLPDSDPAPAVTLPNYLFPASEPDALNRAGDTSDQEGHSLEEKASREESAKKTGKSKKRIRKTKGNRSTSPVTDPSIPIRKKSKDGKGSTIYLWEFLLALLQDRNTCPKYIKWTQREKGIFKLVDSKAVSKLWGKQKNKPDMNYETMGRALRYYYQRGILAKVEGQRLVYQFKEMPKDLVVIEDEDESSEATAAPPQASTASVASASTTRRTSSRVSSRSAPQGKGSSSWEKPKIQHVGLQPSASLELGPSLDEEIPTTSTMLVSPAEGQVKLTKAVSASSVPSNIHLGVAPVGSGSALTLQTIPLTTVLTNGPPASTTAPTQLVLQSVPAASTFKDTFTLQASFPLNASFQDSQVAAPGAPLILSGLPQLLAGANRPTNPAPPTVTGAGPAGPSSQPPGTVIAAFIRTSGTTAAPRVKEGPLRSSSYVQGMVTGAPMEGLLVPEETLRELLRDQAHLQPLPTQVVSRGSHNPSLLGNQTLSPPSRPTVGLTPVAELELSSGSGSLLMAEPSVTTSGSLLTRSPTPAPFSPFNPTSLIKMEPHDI
Sequence of SPIB (Q01892 whole entry): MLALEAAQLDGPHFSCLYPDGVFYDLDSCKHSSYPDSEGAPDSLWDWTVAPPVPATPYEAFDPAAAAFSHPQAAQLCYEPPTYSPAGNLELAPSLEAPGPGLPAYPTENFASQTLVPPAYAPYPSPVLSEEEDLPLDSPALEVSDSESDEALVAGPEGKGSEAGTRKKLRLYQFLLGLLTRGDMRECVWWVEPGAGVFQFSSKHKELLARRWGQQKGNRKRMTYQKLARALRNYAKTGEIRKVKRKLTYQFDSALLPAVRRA
Sequence of CRX (O43186 whole entry): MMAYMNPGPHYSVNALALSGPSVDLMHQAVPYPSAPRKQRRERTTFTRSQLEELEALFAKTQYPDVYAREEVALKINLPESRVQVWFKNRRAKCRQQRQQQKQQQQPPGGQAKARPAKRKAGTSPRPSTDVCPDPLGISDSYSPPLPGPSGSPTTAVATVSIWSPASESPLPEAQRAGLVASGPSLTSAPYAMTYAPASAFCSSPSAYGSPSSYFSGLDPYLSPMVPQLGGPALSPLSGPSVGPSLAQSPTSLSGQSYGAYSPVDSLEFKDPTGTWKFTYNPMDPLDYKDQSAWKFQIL
Sequence of ETV1 (P50549 whole entry): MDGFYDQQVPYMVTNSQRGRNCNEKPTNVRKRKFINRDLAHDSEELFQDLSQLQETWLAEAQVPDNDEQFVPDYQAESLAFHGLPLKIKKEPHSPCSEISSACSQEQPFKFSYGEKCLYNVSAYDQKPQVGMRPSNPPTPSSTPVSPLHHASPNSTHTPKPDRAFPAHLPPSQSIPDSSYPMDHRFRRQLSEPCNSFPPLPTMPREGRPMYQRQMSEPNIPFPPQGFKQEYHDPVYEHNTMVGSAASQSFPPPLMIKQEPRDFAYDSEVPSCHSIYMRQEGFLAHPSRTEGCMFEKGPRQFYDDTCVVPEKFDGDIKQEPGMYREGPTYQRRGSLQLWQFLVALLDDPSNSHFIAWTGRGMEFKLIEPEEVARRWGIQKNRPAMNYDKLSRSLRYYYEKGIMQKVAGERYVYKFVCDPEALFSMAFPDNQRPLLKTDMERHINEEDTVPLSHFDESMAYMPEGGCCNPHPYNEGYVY
Sequence of ETV5 (P41161 whole entry): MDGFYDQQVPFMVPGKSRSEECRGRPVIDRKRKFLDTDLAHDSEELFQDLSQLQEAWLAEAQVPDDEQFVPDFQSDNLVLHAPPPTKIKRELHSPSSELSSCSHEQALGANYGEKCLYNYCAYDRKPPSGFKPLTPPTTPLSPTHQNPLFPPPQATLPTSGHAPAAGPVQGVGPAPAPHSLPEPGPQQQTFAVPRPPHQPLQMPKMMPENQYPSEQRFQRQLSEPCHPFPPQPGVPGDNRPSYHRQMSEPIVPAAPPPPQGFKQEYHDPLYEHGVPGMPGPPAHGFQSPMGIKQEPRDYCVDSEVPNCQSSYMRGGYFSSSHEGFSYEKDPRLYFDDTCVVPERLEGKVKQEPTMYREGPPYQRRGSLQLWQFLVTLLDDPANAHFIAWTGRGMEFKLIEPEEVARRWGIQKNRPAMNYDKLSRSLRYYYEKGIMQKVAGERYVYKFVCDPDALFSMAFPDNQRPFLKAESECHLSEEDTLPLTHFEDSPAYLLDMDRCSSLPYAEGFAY

With AATGTT the binding signal (FLI1) was 1.55 fold enrichment (6-mer frequency, TF over GST control), the binding signal (ELK1) was 1.47 fold enrichment (6-mer frequency, TF over GST control) and the binding signal (GABPA) was 1.49 fold enrichment (6-mer frequency, TF over GST control). For the same sequence, the binding signal (ERG) was 1.48 fold enrichment (6-mer frequency, TF over GST control), the binding signal (ELF1) was 1.57 fold enrichment (6-mer frequency, TF over GST control) and the binding signal (EHF) was 1.56 fold enrichment (6-mer frequency, TF over GST control). For the same sequence, the binding signal (SPI1) was 1.47 fold enrichment (6-mer frequency, TF over GST control), the binding signal (SPIB) was 1.58 fold enrichment (6-mer frequency, TF over GST control) and the binding signal (ELK3) was 1.47 fold enrichment (6-mer frequency, TF over GST control). For the same sequence, the binding signal (FEV) was 1.47 fold enrichment (6-mer frequency, TF over GST control), the binding signal (ETV5) was 1.61 fold enrichment (6-mer frequency, TF over GST control) and the binding signal (HSF1) was 2.33 fold enrichment (6-mer frequency, TF over GST control). The binding signal (SPIC) was 1.68 fold enrichment (6-mer frequency, TF over GST control), the binding signal (ELF4) was 1.57 fold enrichment (6-mer frequency, TF over GST control) and the binding signal (ELK4) was 1.46 fold enrichment (6-mer frequency, TF over GST control). For the same sequence, the binding signal (ETV2) was 1.43 fold enrichment (6-mer frequency, TF over GST control), the binding signal (ELF3) was 1.51 fold enrichment (6-mer frequency, TF over GST control) and the binding signal (CRX) was 1.59 fold enrichment (6-mer frequency, TF over GST control). For the same sequence, the binding signal (ETV1) was 1.66 fold enrichment (6-mer frequency, TF over GST control).
